# Compound activity deposited in PubChem BioAssay by National Center for Advancing Translational Sciences (NCATS).
# PTHR1 ag – agonists of human PTHR1 parathyroid hormone receptor. Q03431. HEK293 GP2 PTHR1 cells, GloSensor cAMP luminescence, 1 h. Potency, µM (top dose mostly 115 µM), for the others: at the highest dose activation, usual class: activators. 410,000 compounds, 0.075% hits. AID 743266; further: potency means the concentration at half of the fitted maximal effect; nearly all actives have a fitted effect of over 55% in size
#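 HEK-293-derived GP2 cells expressing PTHR1 and a GloSensor cAMP reporter, 3,000/well, plated overnight, given luciferin plus IBMX (each 0.5 mM as added) for 1 h at 37 °C, then compound for 1 h at 37 °C. Luminescence was read after 15 min at room temperature.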
# HEK293 tox – cytotoxicity counter-screen for GLP-1 receptor inverse agonists; HEK293 cAMP-luciferase reporter cells, luminescence, 24 h; Potency, µM (highest dose often 38.3 µM), for the others: top-dose activity change, negative = inhibition, hits mostly inhibitors; 410,000 compounds, 0.13% hits;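 further: loss of luciferase light is scored as toxicity; potency means the concentration at half of the fitted maximal effect; on the % scale 0 is the no-effect control and ±100 the full control effect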
#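 Compound-treated cells are incubated 24 hr at 37 deg C under 5% CO2 after a 12 hour attachment period, then luciferase detection reagent is added and luminescence is measured following 12 min at room temperature; lowered signal indicates toxicity.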
# TRHR enhancer – TRH receptor (human) allosteric enhancement; P34981; TRHR cells, fluo-8 calcium fluorescence, EC20 TRH enhancement; enhancement, % at 2 µM; 360,000 compounds, 0.66% hits; in the data active means enhancement above about 30%; further: 0% is about no effect
#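 TRHR-expressing cells loaded with fluo-8 calcium dye were read kinetically (ex 480/em 530) during compound addition, then stimulated with an EC20 of TRH (10 nM final). Enhancement of the Gq-mediated intracellular calcium response was scored.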
# TRHR ag – activates the human TRH receptor; P34981; TRHR cells, calcium flux fluo-8, FDSS agonist mode; activation, % at 2 µM; 360,000 compounds, 0.18% hits; AID 493084; in the data active means activation above about 30%; further: 0% is about no effect
#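 Agonist-mode FDSS calcium read (Ex 480/Em 530, 1 s cycles) in 1536-well TRHR cells with fluo-8 dye, after 10-cycle baseline and 23 nL compound addition; TRH at EC20 (10 nM final) added afterwards for the enhancer phase.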
# TRPML1 agonist – activates the human TRPML1 channel | Q9GZU1 | TRPML1-expressing cells, Ca2+ dye fluorescence, FDSS | activation, % (no concentration beside the values) | 410,000 compounds, 0.12% hits | AID 624414; in the data active means activation above about 50%; inconclusive means mostly about 30% to 49%; further: 0% is about no effect
# Target sequence (Q9GZU1 whole entry, looked up): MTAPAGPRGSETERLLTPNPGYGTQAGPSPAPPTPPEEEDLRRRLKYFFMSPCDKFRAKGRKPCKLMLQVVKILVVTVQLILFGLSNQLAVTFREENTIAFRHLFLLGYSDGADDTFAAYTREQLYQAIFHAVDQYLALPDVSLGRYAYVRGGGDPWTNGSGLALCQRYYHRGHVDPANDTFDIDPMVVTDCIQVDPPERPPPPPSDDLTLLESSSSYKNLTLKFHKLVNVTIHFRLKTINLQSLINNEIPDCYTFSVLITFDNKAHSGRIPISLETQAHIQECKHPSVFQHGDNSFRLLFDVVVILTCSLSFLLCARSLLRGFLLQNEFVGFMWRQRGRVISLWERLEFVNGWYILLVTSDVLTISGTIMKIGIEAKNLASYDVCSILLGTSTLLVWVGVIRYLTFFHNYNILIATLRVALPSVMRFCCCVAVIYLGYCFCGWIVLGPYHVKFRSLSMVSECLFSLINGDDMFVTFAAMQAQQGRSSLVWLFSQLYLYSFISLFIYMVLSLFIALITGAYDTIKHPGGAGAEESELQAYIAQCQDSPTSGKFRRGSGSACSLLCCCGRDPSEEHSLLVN
#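 Cells: TRPML1-DL, 1X Tet inducer, ~16 h at 37 degrees C/5% CO2. Dye: ABD Ca8 no-wash + quencher, 45-90 min RT. Read: 10 s baseline, compound add, 110 s agonist phase; 54-4 EC80 (4uM final), 110 s antagonist phase.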
# TRPML1 inh – human mucolipin-1 channel inhibition | Q9GZU1 | TRPML1-inducible cells, Ca2+ dye fluorescence, FDSS; hits give low values; inhibition of EC80 agonist-evoked calcium signal | activity change, negative = inhibition, % (no concentration beside the values) | 390,000 compounds, 0.02% hits | AID 624415; in the data active means activity change below about -50%; inconclusive means between about -30% and that limit;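 further: stimulus is agonist 54-4 at its EC80 concentration; on the % scale 0 is the no-effect control and ±100 the full control effect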
#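 Calcium fluorescence in TRPML1-DL cells induced overnight with Tet: a 110 s read after compound pin addition, then a 110 s antagonist read after challenge with 54-4 at 4 uM final (EC80).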
# An asterisk follows results filed as active; i = inactive; ? = inconclusive; · = not tested or not shown; ! = a repeat was not active; [ ] = dose if it differs, or a comment. This is a sample that favours compounds with a hit; in the whole collection about 0.93% have one here. Unless noted, the call rests on the fitted dose curve; in most records, active means well fitted curve in the direction sought with a large enough effect; inconclusive means small, poorly fitted or top-dose-only effect, or another doubt; inactive means no such curve, though single readings can be large; an effect the other way counts as inactive or inconclusive.
SMILES,PTHR1 ag,HEK293 tox,TRHR enhancer,TRHR ag,TRPML1 agonist,TRPML1 inh
C[N+](C)(CCCCCI)c1ccc(/C=C/c2nc3ccccc3s2)cc1,·,·,·,·,3.7,·
C/C(=N/NC(=O)C1CCCN1C(=O)c1ccc([N+](=O)[O-])cc1)c1ccc(Br)cc1 (centres undefined),-14.8%,-1.9%,34.7*,0.8,-0.6,-7.7
COC(=O)c1ccc2c(c1)C(=O)/C(=C/c1ccc(O)cc1)O2,-4.0%,-4.9%,-6.4,30.7*,7.0,23.2
CC(=O)c1ccc(S(=O)(=O)N2CCN(c3nc(-c4cccnc4)nc4ccccc34)CC2)cc1,-16.0%,-21.4%,34.8*,0.6,0.2,-13.5
Cc1ccc(NS(=O)(=O)c2cccc(C(=O)NC3CCN(Cc4ccccc4)CC3)c2)c(C)c1,-11.6%,11.2µM*,·,·,1.0,-3.5
CCCn1c(=O)c(C(=O)OCC)c(O)c2cc(Br)ccc21,-37.6%,1.8%,31.7*,0.4,2.0,1.7
COc1cccc(-c2nnc(NC(=O)c3ccccc3Br)o2)c1,-3.4%,-1.0%,-0.2,-0.9,-1.1,-3.0
CC1CCCCN1C(=O)c1cnn2c1NC(=C1CC1)C=C2C(F)F (centres undefined),·,·,·,·,-0.7,·
CN(C)CCCN(C(=O)c1cccc(N2C(=O)CCC2=O)c1)c1nc2cc3c(cc2s1)OCO3,i,-10.0%,32.2*,0.5,·,·
CN1CCN(C(=O)C(=O)Nc2c3c(nn2-c2ccc(F)cc2)CSC3)CC1,-19.6%,4.5%,1.9,0.0,0.4,-6.8
C=CCNC(=O)c1onc(CSc2ccccc2F)c1C(=O)O,-14.3%,8.2%,5.7,-0.2,-0.8,-1.2
CCOC(=O)c1c(C)oc2nc(C)nc(NCc3ccccc3OCC)c12,15.2%,2.2%,43.2*,-1.3,2.5,28.1
Cc1cccc(C)c1NC(=O)CN(C)C(C)C(=O)Nc1ccccc1-c1ccccc1 (centres undefined),0.1%,-4.5%,-4.4,1.2,0.1,-5.7
Cc1ccc(C)c(N2CCN(CCCNC(=O)Cn3cccc3C(=O)c3ccccc3C)CC2)c1,-42.2%,10µM*,8.4,0.2,0.1,10.2
C(=Nc1cnc2ccccc2c1)c1ccnc2ccccc12,·,·,·,·,-0.6,·
CCCCCCCCCCCCCCCC[n+]1ccc(C)c2ccccc21,·,·,·,·,0.1,·
COc1ccc(C[C@@H]2OC3(C=CC(=O)C=C3)O[C@H]2Cc2ccc(OC)cc2)cc1,-11.5%,4.47µM*,·,·,7.3,-8.4
O=C(Nc1ccc(O)cc1C(=O)O)c1ccc2c(c1)C(=O)N(Cc1ccco1)C2=O,i,0.0%,2.0,-0.7,2.0,-6.0
COC(=O)c1nnn(CC(=O)NC(=O)Nc2ccccc2F)c1C(=O)OC,i,0.6%,31.0*!,0.6,0.3,42.9
O=S(=O)(c1cccc(C(F)(F)F)c1)N1CCN(c2nc(-c3cccs3)nc3cc(Cl)ccc23)CC1,·,·,0.4,-1.1,-0.2,10.9
Cc1cc(C)n(-c2ccc(NC(=O)C3CCCCN3Cc3cccc4c3OCO4)cc2)n1 (centres undefined),-4.9%,?,30.4*,0.0,0.8,-0.5
O=C(CSc1nc(-c2ccccc2)c(-c2ccccc2)o1)Nc1nncs1,-8.2%[57.5 µM],-19.7%,0.9,-0.6,0.6,-1.7
O=C1C=CC(=C(c2ccc(O)cc2)c2ccc(O)cc2)C=C1,-95.0%,8.91µM*,-1.8,-0.1,0.8,-0.2
CC(=O)C1=C(C)N=c2s/c(=C/c3ccc4c(c3)OCO4)c(=O)n2C1c1ccc(N(C)C)cc1 (centres undefined),-22.9%,-19.8%,·,·,·,·
Cc1[nH]c2ccccc2c1C(c1c[nH]c2ccccc12)c1c(C)[nH]c2ccccc12,·,·,·,·,3.3,·
SMILES,PTHR1 ag,HEK293 tox,TRHR enhancer,TRHR ag,TRPML1 agonist,TRPML1 inh
COc1ccc(C2Nc3ccccc3C(=O)N2Cc2ccco2)cc1COc1c(C)cccc1C (centres undefined),·,·,·,·,-1.1,·
COC(=O)c1ccc(NC(=O)COC(=O)c2nc3nccc(C)n3n2)cc1,i,19.1%,32.5*,0.8,-0.4,28.2
Cc1cc(C)cc(Oc2nc3c(C)cccn3c(=O)c2/C=C(\C#N)c2nc3ccccc3s2)c1,-2.4%,8.9%,53.9*,-0.3,0.1,0.2
O=[N+]([O-])c1cccnc1N1CCN(c2ccc(F)cc2)CC1,i,-20.4%,36.8*,1.3,-1.7,-3.1
CS(=O)(=O)c1ccc(/C=C2\C=Cc3ccccc32)cc1,·,·,·,·,1.1,·
CC(C)(C)c1ccc(NC(=O)COC(=O)c2ccccc2OCC(=O)Nc2ccc(Br)cc2)cc1,·,·,·,·,0.5,·
Cc1ccc(-n2c(Cl)c(Cl)nc(Cl)c2=O)cc1,-7.4%,2.82µM*,-26.1,5.0,9.8,-9.2
C/C(=N\NC(=S)NC(C)C)c1ccc2c(c1)OCCO2,-90.9%,4.47µM*,3.7,-0.3,2.2,-7.4
O=C(C=Cc1ccccc1)c1cccs1,-38.3%,-19.2%,·,·,-0.2,?
CN(Cc1nc2ccccc2c(=O)[nH]1)Cc1nc2ccsc2c(=O)[nH]1,-24.8%,12.6µM*,-1.6,0.3,0.4,27.8
COc1cc(N(C)C)ccc1C=c1c2ccccc2n2c1cc(-c1ccccc1)[n+]2C,-40.1%,12.6µM*,·,·,0.1,15.7
COCCN(CC(=O)Nc1cccc(C)c1C)C(=O)c1ccc2ccccc2n1,i,-19.6%,32.4*,-0.1,-0.3,-12.5
CCCCCCC[n+]1ccc(/C=C/c2c[nH]c3ccccc23)cc1,·,·,·,·,63.3*,·
CCOC(=O)c1cnc(-n2nc(C)cc2C)nc1Nc1ccc(N(C)C)cc1,-34.3%,1.12µM*,-1.4,-0.5,-1.3,24.2
COc1ccc(OCc2nc(C#N)c(NCc3ccccc3Cl)o2)cc1,-28.0%,1.9%,40.9*,-0.9,1.9,7.7
O=C(N/N=C/c1cccnc1)c1ccc(NC(=O)c2ccccc2Cl)cc1,i,4.5%,31.3*,1.1,-1.0,13.6
COc1cccc(/C=C/c2cnc3ccccc3n2)c1OC,·,·,·,·,-0.3,·
CN(C)c1c(Br)cc(C=O)cc1Br,·,·,·,·,-0.6,·
CCC(C)(C)NC(=O)C(c1ccncc1)N(Cc1cccs1)C(=O)Cn1nnc2ccccc21 (centres undefined),-4.4%[57.5 µM],-5.1%,2.5,-0.4,-1.8,5.6
CN(C)c1ccc(C=Nc2cncc3ccccc23)cc1,·,·,·,·,-0.5,·
O=C(Cc1ccc(-c2ccccc2)cc1)NO,·,·,·,·,-0.4,·
CCCCN(C)CCCNC(=O)c1cc(=O)[nH]c2ccc(S(=O)(=O)N3CCCCC3)cc12,0.0%,-9.1%,53.3*,0.1,0.8,-8.3
CCOc1ccc2c(c1)C(=NNC(=O)c1ccncc1)c1cc(OCC)ccc1-2,-4.1%,?,34.5*,-0.3,-0.5,8.2
Cn1nnnc1Sc1ncnc2scc(-c3ccccc3F)c12,·,·,5.2,-1.1,·,·
